Measurements from article PMC5700166.
Substitutions are numbered along the chain they refer to.

Tests used:
Assay in all cases: protein-binding microarray (PBM); PBM: ~300 nM protein, 6 mM HEPES pH 7.8, 80 mM KCl, 0.5 mM EDTA, 0.5 mM EGTA, 6% glycerol, 35 ng/ul poly-dIdC, 1% milk, 1 h, room temperature; Ap Aiptasia and Nv Nematostella (sea anemones) / Co Capsaspora / Aq Amphimedon (sponge) / Dm Drosophila / Hu human; RHD is the Rel homology domain; high values mean tight binding
Details in all cases: dsDNA, one strand shown
GST-Ap-NF-kB RHD = target: T1, GST-Ap-NF-kB RHD (Exaiptasia pallida (Aiptasia), UniProt A0A913YAJ5 2-422)
T1 sequence: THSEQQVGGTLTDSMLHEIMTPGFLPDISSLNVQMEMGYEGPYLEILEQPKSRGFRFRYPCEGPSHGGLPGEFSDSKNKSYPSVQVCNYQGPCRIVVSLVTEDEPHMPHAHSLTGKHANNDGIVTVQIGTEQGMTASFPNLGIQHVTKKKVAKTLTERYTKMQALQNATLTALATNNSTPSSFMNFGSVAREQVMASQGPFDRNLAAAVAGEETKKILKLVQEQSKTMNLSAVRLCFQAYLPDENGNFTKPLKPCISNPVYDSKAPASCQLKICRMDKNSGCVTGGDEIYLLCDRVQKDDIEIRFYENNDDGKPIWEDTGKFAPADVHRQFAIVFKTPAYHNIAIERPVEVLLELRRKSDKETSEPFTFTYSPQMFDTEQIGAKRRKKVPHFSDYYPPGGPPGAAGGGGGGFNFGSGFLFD

[1] = target: T2, GST-Nv-NF-kB (Cys allele) (Nematostella vectensis, UniProt E5G601 2-411)
T2 sequence: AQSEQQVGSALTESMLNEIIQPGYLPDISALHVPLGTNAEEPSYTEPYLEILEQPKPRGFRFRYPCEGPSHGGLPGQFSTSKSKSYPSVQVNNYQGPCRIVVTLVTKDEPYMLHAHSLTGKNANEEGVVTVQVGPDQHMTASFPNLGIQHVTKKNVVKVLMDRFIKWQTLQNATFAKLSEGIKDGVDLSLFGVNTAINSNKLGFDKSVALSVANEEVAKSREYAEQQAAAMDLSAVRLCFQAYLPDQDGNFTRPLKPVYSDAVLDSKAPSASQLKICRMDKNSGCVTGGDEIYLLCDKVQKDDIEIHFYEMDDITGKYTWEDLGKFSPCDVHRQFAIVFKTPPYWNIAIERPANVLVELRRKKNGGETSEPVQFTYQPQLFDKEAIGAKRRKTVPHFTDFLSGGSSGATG

GST-Aq-NF-kB = target: T3, GST-Aq-NF-kB (Amphimedon queenslandica, UniProt A9Y5G7 2-389)
T3 sequence: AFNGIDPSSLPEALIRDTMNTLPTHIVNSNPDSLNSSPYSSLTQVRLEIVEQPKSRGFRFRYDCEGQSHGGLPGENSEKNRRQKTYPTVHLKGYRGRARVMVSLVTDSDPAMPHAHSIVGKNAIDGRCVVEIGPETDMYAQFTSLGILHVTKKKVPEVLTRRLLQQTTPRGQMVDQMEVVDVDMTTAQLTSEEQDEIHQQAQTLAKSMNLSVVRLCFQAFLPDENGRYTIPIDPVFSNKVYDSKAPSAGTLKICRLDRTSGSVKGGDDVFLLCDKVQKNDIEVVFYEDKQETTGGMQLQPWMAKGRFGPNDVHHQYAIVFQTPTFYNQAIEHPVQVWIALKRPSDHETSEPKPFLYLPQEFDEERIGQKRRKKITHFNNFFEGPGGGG

GST-Dm-Relish = target: T4, GST-Dm-Relish (Drosophila melanogaster, UniProt Q94527 99-473)
T4 sequence: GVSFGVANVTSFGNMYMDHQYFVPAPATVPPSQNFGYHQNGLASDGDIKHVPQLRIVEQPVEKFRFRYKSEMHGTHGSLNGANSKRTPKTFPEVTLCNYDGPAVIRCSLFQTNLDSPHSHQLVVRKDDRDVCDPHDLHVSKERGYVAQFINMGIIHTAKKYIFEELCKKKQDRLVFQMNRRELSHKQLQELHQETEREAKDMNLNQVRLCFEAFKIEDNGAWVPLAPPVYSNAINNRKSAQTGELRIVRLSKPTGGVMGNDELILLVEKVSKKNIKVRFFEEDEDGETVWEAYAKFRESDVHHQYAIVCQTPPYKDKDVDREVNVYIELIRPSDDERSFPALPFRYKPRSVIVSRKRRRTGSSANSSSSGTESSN

GST-Hu-p50 = GST-Hu-p50 (Homo sapiens, UniProt P19838 7-356)
GST-Hu-p50, sequence (P19838 7-356): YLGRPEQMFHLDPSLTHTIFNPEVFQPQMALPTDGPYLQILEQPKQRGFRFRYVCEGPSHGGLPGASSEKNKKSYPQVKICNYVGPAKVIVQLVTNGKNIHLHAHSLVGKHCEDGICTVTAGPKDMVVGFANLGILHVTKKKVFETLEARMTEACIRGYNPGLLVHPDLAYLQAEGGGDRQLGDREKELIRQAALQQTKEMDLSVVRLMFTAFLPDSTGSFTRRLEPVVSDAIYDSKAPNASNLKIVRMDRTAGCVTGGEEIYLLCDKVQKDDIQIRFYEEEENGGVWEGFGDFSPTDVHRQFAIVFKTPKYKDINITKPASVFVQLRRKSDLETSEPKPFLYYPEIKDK

GST-Co-NF-kB = target: T5, GST-Co-NF-kB (Capsaspora owczarzaki, UniProt F1ARL5 200-546)
T5 sequence: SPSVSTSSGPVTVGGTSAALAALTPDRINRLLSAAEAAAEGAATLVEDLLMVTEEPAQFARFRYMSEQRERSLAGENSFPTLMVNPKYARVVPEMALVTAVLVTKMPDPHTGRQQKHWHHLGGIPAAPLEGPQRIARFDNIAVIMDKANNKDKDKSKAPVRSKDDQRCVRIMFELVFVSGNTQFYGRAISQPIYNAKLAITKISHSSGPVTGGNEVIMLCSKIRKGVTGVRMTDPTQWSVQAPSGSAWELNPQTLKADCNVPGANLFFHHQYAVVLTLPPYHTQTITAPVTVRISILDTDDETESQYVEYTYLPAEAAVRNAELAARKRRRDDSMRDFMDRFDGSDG

[2] = target: T6, GST-Nv-NF-kB (Ser allele) (Nematostella vectensis, UniProt A7UNT2 2-411)
T6 sequence: T2 sequence with Q21R, C66S, S207N, E215Q, V217A, E225K, A268E, D399E

Row | Sequence | binding signal (GST-Ap-NF-kB RHD) [z-score] | binding signal [1] [z-score] | binding signal (GST-Aq-NF-kB) [z-score] | binding signal (GST-Dm-Relish) [z-score] | binding signal (GST-Hu-p50) [z-score] | binding signal (GST-Co-NF-kB) [z-score] | binding signal [2] [z-score]
1 | CCGATTAACATCATTGTCCCTTCTGATGTTAATCGGGTCTTGATTCGCTTGACGCTGCTG | 2.23 | 4.09 | 2.67 | – | – | – | –
2 | CCGATTAACATCAGGAATTTTCATGATGTTAATCGGGTCTTGATTCGCTTGACGCTGCTG | – | – | 1.37 | 1.12 | 1.36 | – | –
3 | CCGATTAACATCAGAAAAATTCCTGATGTTAATCGGGTCTTGATTCGCTTGACGCTGCTG | – | – | 2.21 | 2.97 | 1.71 | – | –
4 | CCGATTAACATCAGGAAAATTCCTGATGTTAATCGGGTCTTGATTCGCTTGACGCTGCTG | – | – | 2.45 | 1.52 | 1.61 | – | –
5 | CCGATTAACATCAGGAACCTCCCTGATGTTAATCGGGTCTTGATTCGCTTGACGCTGCTG | 1.92 | 2.34 | 4.17 | – | – | – | –
6 | CCGATTAACATCAGGACCGTCCCTGATGTTAATCGGGTCTTGATTCGCTTGACGCTGCTG | 4.25 | 3.73 | 6.42 | – | – | – | –
7 | CCGATTAACATCACAAAAATTCCTGATGTTAATCGGGTCTTGATTCGCTTGACGCTGCTG | – | – | 1.5 | 2.38 | 1.01 | – | –
8 | CCGATTAACATCAAAAATTTCCATGATGTTAATCGGGTCTTGATTCGCTTGACGCTGCTG | – | – | 1.53 | 1.53 | 1.32 | – | –
9 | CCGATTAACATCAGGCACTTCCCTGATGTTAATCGGGTCTTGATTCGCTTGACGCTGCTG | 1.15 | 1.51 | 3.6 | – | – | – | –
10 | CCGATTAACATCAAAAATTCCAGTGATGTTAATCGGGTCTTGATTCGCTTGACGCTGCTG | – | – | 1.48 | 1.57 | 1.08 | 1.37 | –
11 | CCGATTAACATCAGGAATTGCCCTGATGTTAATCGGGTCTTGATTCGCTTGACGCTGCTG | 1.16 | 2.2 | 4.94 | – | – | – | –
12 | CCGATTAACATCAAGAAAATTCCTGATGTTAATCGGGTCTTGATTCGCTTGACGCTGCTG | – | – | 1.97 | 1.53 | 1.07 | – | –
13 | CCGATTAACATCAAGGGAAAATATGATGTTAATCGGGTCTTGATTCGCTTGACGCTGCTG | 3.77 | 7.5 | 4.44 | 1.66 | – | 4.43 | 8.19
14 | CCGATTAACATCACGGGGGGAAATGATGTTAATCGGGTCTTGATTCGCTTGACGCTGCTG | 6.31 | 6.61 | 5.52 | 4.78 | – | 11.2 | 7.51
15 | CCGATTAACATCAGGGGATTAAATGATGTTAATCGGGTCTTGATTCGCTTGACGCTGCTG | 4.91 | 6.29 | 5.21 | 5.28 | – | 3.71 | 7.01
16 | CCGATTAACATCAGGGAAAAAAATGATGTTAATCGGGTCTTGATTCGCTTGACGCTGCTG | 3.48 | 5.81 | 4.63 | 2.19 | – | 5.71 | 7.5
17 | CCGATTAACATCACCATTTTCCCTGATGTTAATCGGGTCTTGATTCGCTTGACGCTGCTG | 3.46 | 4.65 | 3.42 | 1.32 | – | 3.65 | 7.17
